Experimental data taken from PubChem BioAssay (NCATS).
Records with an inconclusive call do not appear. Entries that show only a call come without a potency. Calls of active or inactive are those of the source. Calls come from the whole dose curve; as a rule, active = well fitted curve in the direction sought with a large enough effect; inconclusive = small, poorly fitted or top-dose-only effect, or another doubt; inactive = no such curve, though single readings can be large; an effect the other way counts as inactive or inconclusive.

Columns and labels:
[1] = P-glycoprotein substrates identified in KB-8-5-11 adenocarcinoma cell line, qHTS therapeutic library screen (AID 1346987); settings: KB-8-5-11 (P-gp overexpressing) viability, CellTiter-Glo, 72 h; series mostly up to 44.5 µM; note: nearly all actives have a fitted effect of over 65% in size
Procedure, shortened: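 KB-8-5-11: colchicine-selected sub-line of KB-3-1 over-expressing P-gp; assay medium lacked colchicine. 72 h drug exposure at 37 degree C, CellTiter-Glo.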

[2] = qHTS assay to identify small molecule inhibitors of chordoma cells - UCH-2 (AID 1259356); settings: UCH-2 chordoma viability, CellTiter-Glo ATP luminescence, 48 h; series mostly up to 46.1 µM
[3] = Identifying Small Molecule Inhibitors of Pancreatic Cancer Stem Cells (SN12C, Adherent) (AID 1259358); settings: viability/growth inhibition;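 note: potency is the fitted concentration of half-maximal effect; cell survival measured after 48 h of compound exposure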
Procedure, shortened: (§1)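 Endpoint: ATP-based luminescence, 48 h drug exposure. Bortezomib at 9.2 uM final as full-kill control; DMSO vehicle as negative control; activity normalized between vehicle and cell-free wells.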

[4] = Identifying Small Molecule Inhibitors of Pancreatic Cancer Stem Cells (SN12C, Spheroid) (AID 1259360); settings: SN12C spheroid viability; note: potency is the fitted concentration of half-maximal effect
Procedure, shortened: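 Spheroids grown 14 days in stem cell media on nonadherent hydrogel before screening; cells attached 4 h, then compound exposure 48 h at 37C, 5% CO2. CellTiter-Glo luminescence normalized to DMSO (no inhibition) and no-cell wells (full inhibition).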

[5] = Identifying Small Molecule Inhibitors of Pancreatic Cancer Stem Cells (A278, Adherent) (AID 1259361);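 note: viability read after 48 h compound exposure; nearly all actives have a fitted effect of over 35% in size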
Procedure, shortened: as §1

[6] = Identifying Small Molecule Inhibitors of Pancreatic Cancer Stem Cells (Panc1, Adherent) (AID 1259362); settings: viability; note: potency is the fitted concentration of half-maximal effect
Procedure, shortened: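 Luminescent ATP readout (CellTiter-Glo) quantifies surviving cells after a 48 h drug incubation. Normalization uses DMSO wells as no inhibition and media-only wells as full inhibition; bortezomib served as positive control.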

Question: Which Potency [1] does the source give for `COC(=O)CCc1ccc(OCC(O)CNC(C)C)cc1` (stereo not given) here?
Answer: Its Potency is “inactive”.

Question: With `CC1(C)OC[C@@H](COC(=O)CCc2ccc(OC[C@@H](O)CNCCNC(=O)N3CCOCC3)cc2)O1` as the compound, how does the Potency [1] read?
Answer: The Potency was “inactive”.

Question: Which Potency [2] does the source give for `NC[C@H]1O[C@H](O[C@H]2[C@H](O[C@@H]3O[C@H](CO)[C@@H](O)[C@H]3O)C(O)[C@H](N)C[C@@H]2N)[C@H](N)[C@@H](O)[C@@H]1O` (stereo not given in full) here?
Answer: Its Potency is “inactive”.

Question: And the Potency [1]?
Answer: Its Potency is “inactive”.

Question: Which Potency [2] does the source give for `C[C@]12CC[C@@H]3c4ccc(O)cc4CC[C@H]3[C@@H]1C[C@@H](O)[C@@H]2O` here?
Answer: The Potency was “inactive”.

Question: What about the Potency [1] of the same compound?
Answer: The Potency was “inactive”.

Question: With `COc1cc2c(cc1O)CC[C@@H]1[C@@H]2CC[C@]2(C)[C@@H](O)CC[C@@H]12` as the compound, how does the Potency [3] read?
Answer: The Potency was 2350 nM (active).

Question: And the Potency [4]?
Answer: The Potency was 5900 nM (active).

Question: What about the IC50 (viability decrease) [5] of the same compound?
Answer: The IC50 (viability decrease) was 935 nM (active).

Question: What about the Potency [6] of the same compound?
Answer: Its Potency is 1050 nM (active).

Question: With `CN=C(NC#N)Nc1ccc(C2=NNC(=O)CC2C)cc1` (stereo not given) as the compound, how does the Potency [2] read?
Answer: Its Potency is “inactive”.

Question: And the Potency [1]?
Answer: Its Potency is “inactive”.

Question: Which Potency [1] does the source give for `CNC(=O)CN(CCN(CCN(CC(=O)[O-])CC(=O)NC)CC(=O)[O-])CC(=O)[O-].O.[Gd+3]` here?
Answer: The Potency was “inactive”.

Question: For `CCOC(=O)OC(C)OC1=C(C(=O)Nc2ccccn2)N(C)S(=O)(=O)c2ccccc21` (stereo not given), which Potency [2] is on record?
Answer: Its Potency is “inactive”.

Question: And the Potency [1]?
Answer: Its Potency is “inactive”.
